Sampled rows, rich in hits. Any-hit rate of the full collection: about 11%.
NPSR antag = antagonists of human neuropeptide S receptor cAMP signaling | Q6W5P4 | CHO-NPSR cells, cAMP TR-FRET, antagonist mode | Potency, µM (doses to about 38.3 µM), actives largely listed as inhibitors | actives 1% (n = 220,000); also: nearly all actives have a fitted effect of over 50% in size
Target sequence (Q6W5P4 whole entry, looked up): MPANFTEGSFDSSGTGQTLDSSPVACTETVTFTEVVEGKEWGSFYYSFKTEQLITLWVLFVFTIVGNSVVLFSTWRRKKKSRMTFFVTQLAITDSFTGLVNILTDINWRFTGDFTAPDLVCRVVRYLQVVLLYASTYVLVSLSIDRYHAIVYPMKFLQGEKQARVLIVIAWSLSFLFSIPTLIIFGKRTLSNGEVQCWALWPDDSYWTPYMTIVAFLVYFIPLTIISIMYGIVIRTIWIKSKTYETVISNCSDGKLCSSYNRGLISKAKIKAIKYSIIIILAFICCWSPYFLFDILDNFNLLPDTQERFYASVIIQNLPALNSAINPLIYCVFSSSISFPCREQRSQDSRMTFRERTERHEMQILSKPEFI
PNC inhibitor = blocks assembly of the perinucleolar compartment | PC3M PTB-GFP, PNC prevalence imaging, 16 h; stronger effect = lower value | activity change (PNC), negative = inhibition, % at 10 µM | actives 3.1% (n = 140,000) | AID 2417;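 active = readout at or below -70, meaning at least 70% loss of cells showing the perinucleolar compartment, a nuclear body marking cancer cells; inconclusive = readout between -30 and a set limit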
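PC3M cells stably expressing PTB-GFP, 750–1000 cells/well, treated 16 h at 37 °C with compound (23 nl of library stock), in duplicate. After paraformaldehyde fixation and Hoechst stain, imaged at 20x; PNC prevalence scored by image analysis.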
IMPase Li inh = cell-permeable IMPase inhibitors with lithium potentiation. CHO-M1 cells, IP1 TR-FRET (IP-One), carbachol + lithium. Potency, µM (doses to about 59.4 µM), actives largely listed as inhibitors. actives 0.35% (n = 210,000). AID 1457;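 also: IP1 builds up when IMPase is blocked and the TR-FRET signal falls; nearly all actives have a fitted effect of over 50% in size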
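Test compounds were applied to CHO-M1 cells previously cultured for 16–30 h at 2000 per well. A small lithium amount accompanied them; after 30 min at 37C, IP1 was quantified by TR-FRET.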
IMPase cell inh = membrane-permeable compound that blocks inositol monophosphatase | P97697 | CHO-M1 cells, IP1 accumulation, HTRF TR-FRET ratio | inhibition (IP1 accumulation), % at 46.1 µM | 120,000 tested, under 10 active; active = well fitted curve in the direction sought with a large enough effect in the signal ratio, not every such curve was filed as active; inconclusive = small, poorly fitted or top-dose-only effect, or a change in a side signal; inactive = no such curve, though single readings can be large or run the other way; the % refers to the signal ratio;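 also: cells stimulated with carbachol in lithium chloride buffer; higher means more IMPase inhibition seen as more IP1 and lower FRET ratio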
Target sequence (P97697 whole entry, looked up): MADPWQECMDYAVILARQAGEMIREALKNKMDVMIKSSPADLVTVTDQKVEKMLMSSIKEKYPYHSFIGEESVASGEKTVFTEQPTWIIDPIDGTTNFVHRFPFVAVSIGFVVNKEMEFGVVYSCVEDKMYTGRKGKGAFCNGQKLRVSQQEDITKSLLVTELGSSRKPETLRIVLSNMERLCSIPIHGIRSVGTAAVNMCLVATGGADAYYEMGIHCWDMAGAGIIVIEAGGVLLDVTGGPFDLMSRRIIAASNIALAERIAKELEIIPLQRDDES
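Seeded CHO-M1 cells were dosed with compound at up to 46 uM, stimulated with carbachol for 30 min, then lysed in IP-One detection reagents. Higher IP1 lowers the TR-FRET signal.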
ALDH1A1 block = inhibitors of human aldehyde dehydrogenase 1A1 | Potency, µM (top dose mostly 75.3 µM), hits mostly inhibitors | actives 7.3% (n = 220,000) | Purified ALDH1A1, NADH fluorescence, propionaldehyde substrate; active = well fitted inhibition curve with a large enough effect, not every such curve was filed as active; inconclusive = small, poorly fitted or top-dose-only effect, or another doubt; inactive = no such curve, though single readings can be large or run the other way
HPGD inh = inhibitors of human 15-hydroxyprostaglandin dehydrogenase (HPGD) | Potency, µM, actives largely listed as inhibitors | actives 4.3% (n = 150,000) | P15428 | purified HPGD, NADH fluorescence kinetic, PGE2 substrate; active = well fitted inhibition curve with a large enough effect, not every such curve was filed as active; inconclusive = small, poorly fitted or top-dose-only effect, or another doubt; inactive = no such curve, though single readings can be large or run the other way
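NADH formation kinetics: reaction with 30 uM PGE2 and 1 mM NAD+ (final), 20 nM enzyme, Tris-HCl pH 8 with Tween 20, after 15 min compound preincubation at room temperature. Fluorescence change, last versus first of five reads.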
Hits are given with their value; - = inactive; ? = inconclusive; . = not tested or not shown; [ ] = dose if it differs, or a comment. Unless noted, calls follow the shape of the dose curve; as a rule, active = well fitted curve in the direction sought with a large enough effect; inconclusive = small, poorly fitted or top-dose-only effect, or another doubt; inactive = no such curve, though single readings can be large; an effect the other way counts as inactive or inconclusive.

SMILES | NPSR antag | PNC inhibitor | IMPase Li inh | IMPase cell inh | ALDH1A1 block | HPGD inh
O=C1c2ccccc2S(=O)(=O)c2cc(C(=O)N(c3ccccn3)c3ccccn3)ccc21 | - | ? | - | - | - | -
CCCCN(CC)CCNC(=O)Cn1cnc2sc(C)c(S(=O)(=O)N3CCOCC3)c2c1=O | - | -100 | - | - | - | -
Cc1nn(-c2ccccc2)c(Cl)c1C(=O)Nc1nnc(C2CCCC2)s1 | - | -85 | - | - | 2.8µM | -
COc1cc(-c2cc(=O)c3c(O)c(OC)c(OC)c(OC)c3o2)cc(OC)c1OC | - | . | - | . | 11.2µM | -
COc1ccc(C)cc1NC(=O)C(NCC1CCCO1)c1ccccc1 (configuration not stated) | - | - | - | . | 17.8µM | -
COc1ccc(CC(=O)Nc2ccc(-c3noc(-c4cc(OC)c(OC)c(OC)c4)n3)cc2)cc1 | - | -100 | - | - | - | ?
CN(C)c1ccc(N=Nc2ccccc2C(=O)OCC(=O)NC2CCCC2)cc1 | ? | -115.2 | . | - | - | .
Cc1cccc(NC(=S)NCC23C=CC(O2)C2C(=O)N(c4ccc(Cl)cc4)C(=O)C23)c1 (configuration not stated) | - | - | - | . | 1.4µM | -
COC(=O)c1cc(NCc2ccc3c(c2)OCO3)ccc1N1CCOCC1 | - | - | - | - | 14µM | -
CCOc1ccc(OCC)c(NC(=O)CN(c2ccc(C)cc2)S(=O)(=O)c2c(C)noc2C)c1 | ? | - | - | - | - | -
COc1ccccc1N1CCN(C(=O)/C=C/c2c(Cl)nc3ccccn23)CC1 | - | . | - | . | - | .
CSCCC(=O)Nc1nc(-c2ccccn2)cs1 | - | . | - | . | 28.2µM | .
O=C(NC(=S)Nc1ccc(S(=O)(=O)N2CCCCC2)cc1)c1ccc(Cl)cc1 | - | ? | - | - | 0.501µM | ?
CCOC(=O)C(O)(CC(=O)c1ccc(OC)cc1)C(F)(F)F (configuration not stated) | - | -81 | - | - | ? | -
CCOc1ccccc1NC(=O)Nc1cccc(C(C)=O)c1 | - | - | - | - | ? | -
Cc1ccc(C(=O)c2cc(C)sc2N)cc1 | - | . | - | . | - | .
COc1ccc(C)cc1N(CC(=O)Nc1cccnc1)S(=O)(=O)c1ccccc1 | - | . | - | . | - | .
Cc1noc(NS(=O)(=O)c2ccc(NC(=O)CCC3CCCC3)cc2)c1C | - | - | - | - | - | -
Cc1cc(N2CCN(C(=O)c3ccco3)CC2)nc(-c2ccccc2)n1 | - | ? | - | - | 6.3µM | -
O=C(Nc1ccccc1)C1=C[C@@H](C2CCCCC2)C[C@@H](OCc2ccc(CO)cc2)O1 | ? | . | - | . | 4.47µM | .
O=C(O)c1ccc(CSc2nc3ccc(N4C(=O)C5C6C=CC(C6)C5C4=O)cc3s2)cc1 (configuration not stated) | - | - | - | . | 28.2µM | 15.8µM
Cn1c(=O)[nH]c(=O)c2c1nc(NCCCn1ccnc1)n2Cc1ccccc1 | - | -102 | - | - | - | -
CCOC(=O)c1nnn(-c2nonc2N)c1-c1ccc(OCC)cc1 | - | - | - | - | - | -
CCN1CC2=C(OC(N)=C(C#N)C2c2cccs2)/C(=C/c2cccs2)C1 (configuration not stated) | - | - | - | - | 18µM | -
CC1CCC(C(=O)NC(C(=O)N2CCN(c3ccccn3)CC2)C(C)C)CC1 (configuration not stated) | - | -114.3 | - | - | - | -
SMILES | NPSR antag | PNC inhibitor | IMPase Li inh | IMPase cell inh | ALDH1A1 block | HPGD inh
CCC(C)(C)NC(=O)c1ccc(Sc2nncn2C)c([N+](=O)[O-])c1 | - | ? | - | . | - | -
CC(=O)N[C@@H](Cc1ccc(OC(F)(F)F)cc1)C(=O)O | - | . | . | . | - | .
CC1CC(C)CN(CCOCCSc2ccccc2)C1 (configuration not stated) | - | ? | - | . | 14.1µM | -
COCCNC(=O)Cn1nc(C(F)(F)F)c(Cl)c1C | - | - | - | - | - | -
CC1(C)Cc2nc3sc4c(=O)n(Cc5ccccc5)cnc4c3cc2CS1 | - | ? | - | . | ? | ?
C=CCNC(=O)N1CCc2nc(-c3ccc(OC)cc3C)c3c(c2C1)CO[C@@H](c1ccccc1)C3 | . | . | - | . | ? | -
CC(C)C(C(=O)NCc1ccco1)N(C(=O)CNS(=O)(=O)c1ccc(Cl)cc1)C1CCCC1 (configuration not stated) | - | - | - | - | - | -
Cc1ccccc1OCC(O)Cn1nnc2ccccc21 (configuration not stated) | - | -100 | - | - | - | -
CC(=O)Oc1ccc2c(=O)c(-c3ccccc3)c(C)oc2c1 | - | . | - | . | - | .
C=CCNC(=S)Nc1sc2c(c1C(=O)OCC)CC(C)(CC)OC2 (configuration not stated) | - | -100.0 | - | . | ? | -
c1ccc(-n2c(SCc3ccncc3)nnc2-c2ccco2)cc1 | - | - | - | - | 10µM | -
CC1(C)CC(=O)c2sc(NC(=O)CN3C(=O)CCC3=O)nc2C1 | - | - | - | - | ? | ?
CCOc1ccc(N2C(=O)CC(Sc3n[nH]c(-c4ccccc4)n3)C2=O)cc1 (configuration not stated) | - | . | - | . | 0.45µM | .
CCCC1=C(C(=O)OCC)C(c2ccccc2OCC)NC(=O)N1C (configuration not stated) | - | - | - | - | - | -
COc1ccc(-n2nnc3c(=O)n(CC(=O)N4CCCc5ccccc54)cnc32)cc1 | - | - | - | - | ? | ?
COC(=O)c1ccc(OCCOc2ccccc2)cc1 | - | - | - | - | - | -
CC1CCCN(c2nc3c(c(=O)[nH]c(=O)n3C)n2Cc2ccccc2Cl)C1 (configuration not stated) | - | -87 | - | - | 10µM | -
CCC(=O)c1ccc(N2CCCCC2)c(F)c1 | - | . | - | . | - | .
SC(COCc1ccccc1)CN1CCN(Cc2ccc3c(c2)OCO3)CC1 (configuration not stated) | - | - | . | - | - | .
COCCCNC(=O)C(CC(N)=O)NC(=O)OCc1ccccc1 (configuration not stated) | - | . | . | . | . | .
CC(C)(C)n1nnnc1C(c1cc2cc3c(cc2[nH]c1=O)OCCO3)N1CCSCC1 (configuration not stated) | - | - | . | - | ? | .

Source: PubChem
